Read-out in assay [1]: Vascular cell adhesion molecule 1 (VCAM1), VCAM1 (gene 7412)
The assay is described as follows: BSK_4H_VCAM1: BioMAP Diversity Plus: 4H Assay for Vascular cell adhesion molecule 1 (VCAM1) Biomarker Activity (AID 2283033). Particulars: primary human endothelial cells (HUVEC); actives raise or lower the signal. Put shortly: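 Primary human umbilical vein endothelial cells, 4H stimulation system, treated for 24 h; cell-surface VCAM-1 quantified by ELISA. Bidirectional fitting against DMSO; cytotoxicity tracked by SRB total-protein staining in parallel cultures.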

Read-out in assay [2]: Interferon-gamma inducible Protein 10 (IP10), CXCL10 (gene 3627)
The assay is described as follows: BSK_BE3C_IP10: BioMAP Diversity Plus: BE3C Assay for Interferon-gamma inducible Protein 10 (IP10) Biomarker Activity (AID 2283034). The following applies: primary human bronchial epithelial cells; actives raise or lower the signal. Put shortly:
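Primary human bronchial epithelial cells, with IP-10 measured by ELISA 24 hours after chemical dosing. Bidirectional fit against DMSO; cytotoxicity checked by SRB total protein staining in parallel cultures.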

Read-out in assay [3]: Monokine induced gamma interferon (MIG), CXCL9 (gene 4283)
The assay is described as follows: BSK_BE3C_MIG: BioMAP Diversity Plus: BE3C Assay for Monokine induced gamma interferon (MIG) Biomarker Activity (AID 2283035). The following applies: primary human bronchial epithelial cells; actives raise or lower the signal. Put shortly: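 ELISA read-out of MIG in human lung bronchial epithelial primary cultures, 24 h post-dosing. Bidirectional curve fit vs DMSO baseline.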

Read-out in assay [4]: Transforming growth factor beta 1 (TGFb1), TGFB1 (gene 7040)
Nature of the assay: BSK_BE3C_TGFb1: BioMAP Diversity Plus: BE3C Assay for Transforming growth factor beta 1 (TGFb1) Biomarker Activity (AID 2283036). The following applies: primary human bronchial epithelial cells; actives raise or lower the signal. Summed up:
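Primary human bronchial epithelial cells dosed with chemical; TGF-b1 measured by ELISA 24 h after dosing. Bidirectional curve fitting against DMSO negative control; SRB total-protein staining in parallel cultures gauged cytotoxicity.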

Read-out in assay [5]: Plasminogen activator inhibitor-1 (PAI1), SERPINE1 (gene 5054)
The assay is described as follows: BSK_BE3C_PAI1: BioMAP Diversity Plus: BE3C Assay for Plasminogen activator inhibitor-1 (PAI1) Biomarker Activity (AID 2283037). Particulars: primary human bronchial epithelial cells; actives raise or lower the signal. Summed up: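 Primary human bronchial epithelial cells (BE3C system) exposed 24 h; PAI-1 quantified by ELISA. Parallel sulforhodamine B staining of total protein flags cytotoxicity. Bidirectional fit versus DMSO.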

Read-out in assay [6]: urokinase plasminogen activator (uPA), PLAU (gene 5328)
Nature of the assay: BSK_BE3C_uPA: BioMAP Diversity Plus: BE3C Assay for urokinase plasminogen activator (uPA) Biomarker Activity (AID 2283038).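 For outcome: uPA protein level quantified by ELISA in cell cultures; uPA read one day after compound addition.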 Particulars: primary human bronchial epithelial cells; actives raise or lower the signal. Put shortly: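 ELISA read-out of uPA in human lung primary bronchial epithelial cultures, 24 h post-dosing. Gain or loss of signal fitted bidirectionally relative to DMSO baseline; cytotoxicity checked in parallel cultures via SRB total protein stain.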

Read-out in assay [7]: Urokinase-type plasminogen activator receptor (uPAR), PLAUR (gene 5329)
The assay is described as follows: BSK_BE3C_uPAR: BioMAP Diversity Plus: BE3C Assay for Urokinase-type plasminogen activator receptor (uPAR) Biomarker Activity (AID 2283039).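 For outcome: uPAR protein level measured by ELISA on the cells; cells exposed to compound for one day before measurement.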 Particulars: primary human bronchial epithelial cells; actives raise or lower the signal. Put shortly:
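Primary human bronchial epithelial cells dosed for 24 h; uPAR quantified by ELISA with bidirectional fitting against DMSO. Overt cytotoxicity assessed in parallel cultures by SRB total-protein staining (0.1% SRB, 560 nm).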

Read-out in assay [8]: Interleukin-6 (IL6), IL6 (gene 3569)
The assay is described as follows: BSK_CASM3C_IL6: BioMAP Diversity Plus: CASM3C Assay for Interleukin-6 (IL6) Biomarker Activity for (AID 2283040). The following applies: primary human coronary artery smooth muscle cells; actives raise or lower the signal.

Read-out in assay [9]: Tissue plasminogen activator (tPA), PLAT (gene 5327)
Nature of the assay: BSK_BE3C_tPA: BioMAP Diversity Plus: BE3C Assay for Tissue plasminogen activator (tPA) Biomarker Activity (AID 2283041).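 For outcome: tPA level quantified by ELISA one day after compound addition.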 The following applies: primary human bronchial epithelial cells; actives raise or lower the signal. Put shortly:
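Primary human bronchial epithelial cells in the BE3C system, exposed to compound for 24 h. tPA was quantified by ELISA; DMSO served as baseline, with gain or loss of signal fitted. Cytotoxicity checked in parallel cultures by SRB total-protein staining.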

Read-out in assay [10]: Interleukin-8 (IL8), CXCL8 (gene 3576)
The assay is described as follows: BSK_CASM3C_IL8: BioMAP Diversity Plus: CASM3C Assay for Interleukin-8 (IL8) Biomarker Activity (AID 2283042).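 Note: IL-8 protein level quantified by ELISA.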 The following applies: primary human coronary artery smooth muscle cells; actives raise or lower the signal.

“And” between values parts separate entries of the source, which are not always exact repeats. Equal values may be shown once. The source made the active and inactive calls. Rule for the calls: active = hit-call score of the fitted dose curve at least 0.9, where 1 is the maximum; inactive = score below 0.9.

On to `COCc1c(C(C)C)nc(C(C)C)c(/C=C/[C@@H](O)C[C@@H](O)CC(=O)O)c1-c1ccc(F)cc1`, for which the outcome in assay [1], in assay [2], in assay [3], in assay [4], in [5] and in [6] was inactive. Further, the result in assay [7], in [8] and in assay [9] was inactive. Moreover, the AC50 in assay [10] is 0.0375 µM (active).
Consider `C/C=C\C/C=C/CCCCCCCCOC(C)=O`, for which the half-maximal activity concentration (AC50) in [1] is 29.3 µM (active); in assay [2], 20 µM (active). Moreover, the outcome in assay [3], in assay [4], in assay [5], in [6], in assay [7] and in [8] was inactive. For the same molecule, the result in [9] and in [10] was inactive.
Take `CC1OC1C1CCC2(C)OC2C1` (stereo not given): the outcome in assay [1], in assay [2], in [3], in assay [4], in assay [5] and in assay [6] was inactive. The outcome in [7], in assay [8], in assay [9] and in assay [10] was inactive.
Consider `O=C1CCCN1CCO`, for which the result in [1], in assay [2], in assay [3], in assay [5], in assay [6] and in assay [7] was inactive. The result in assay [8], in [9] and in [10] was inactive.
Turning to `CCCCC(CC)COCC1CO1` (stereo not given), the result in assay [1], in assay [2], in [3], in assay [5], in assay [6] and in assay [7] was inactive. For the same molecule, the outcome in assay [8], in [9] and in [10] was inactive.
Regarding `CCOc1nc(F)cc2nc(S(=O)(=O)Nc3c(Cl)cccc3C(=O)OC)nn12`, the outcome in assay [1], in assay [2], in [3], in [4], in assay [5] and in [6] was inactive. Besides, the outcome in assay [7], in assay [8], in assay [9] and in assay [10] was inactive.
As to `c1ccc2c(c1)ccc1ncccc12`, the outcome in assay [1], in [2], in assay [3], in [4], in assay [5] and in assay [6] was inactive. Besides, the outcome in assay [7], in [8], in assay [9] and in assay [10] was inactive.
Consider `O=Nc1ccc(O)cc1`, for which the outcome in assay [1], in assay [2], in assay [3], in assay [4], in assay [5] and in assay [6] was inactive. The result in [7], in assay [8], in assay [9] and in assay [10] was inactive.
For `C=C[Si](OC(C)=O)(OC(C)=O)OC(C)=O`, the outcome in [1], in [2], in [3], in assay [5], in assay [6] and in [7] was inactive. Besides, the outcome in [8], in [9] and in assay [10] was inactive.
As to `Nc1ccc(N)c(Cl)c1`, the AC50 is 20 µM (active) and 19.6 µM (active) in [1]; 3.32 µM (active) and 2.4 µM (active) in [5]; 11.1 µM (active) and 4.19 µM (active) in [7]. For the same molecule, the result in assay [2], in [3], in assay [6], in assay [8], in assay [9] and in assay [10] was inactive.
`CCCCCCCCc1ccc(Nc2ccc(CCCCCCCC)cc2)cc1`: the result in assay [1], in [2], in assay [3], in [4], in assay [5] and in assay [6] was inactive. In addition, the outcome in [7], in [8], in assay [9] and in [10] was inactive.
With `CCCCC/C=C\C/C=C\CCCCCCCC(=O)OC`, the AC50 in assay [1] is 36.2 µM (active); in [2], 24.9 µM (active); in [3] it was 38.5 µM (active); in assay [8], 20 µM (active). Further, the result in assay [4], in assay [5], in assay [6], in assay [7], in assay [9] and in assay [10] was inactive.
As for `C#CC1(O)CC[C@H]2[C@@H]3CCC4=CCCC[C@@H]4[C@H]3CC[C@@]21C` (stereo not given in full), the AC50 is 15.1 µM (active) in assay [1]; 34.8 µM (active) in assay [2]; 36 µM (active) in assay [3]; 20 µM (active) in [6]; 20 µM (active) in assay [7]; 6.06 µM (active) in assay [8]. Further, the concentration at half-maximal activity (AC50) in assay [10] was 32.8 µM (active). Also, the result in assay [4], in assay [5] and in assay [9] was inactive.
Take `CCCCCCCCCCCCCCCC[N+](C)(C)CC`: the concentration at half-maximal activity (AC50) is 1.9 µM (active) in assay [1]; 2.19 µM (active) in assay [2]; 9.57 µM (active) in assay [3]; 599 nM (active) in assay [4]; 10.4 µM (active) in assay [5]; 2.25 µM (active) in assay [6]. The concentration at half-maximal activity (AC50) is 2.08 µM (active) in assay [7], 4.5 µM (active) in assay [8], 797 nM (active) in assay [9] and 5.98 µM (active) in [10].
As to `c1ccc2c(c1)ccc1cc3c(ccc4ccccc43)cc12`, the result in assay [1], in [2], in assay [3], in assay [4], in assay [5] and in [6] was inactive. Further, the outcome in assay [7], in [8], in assay [9] and in assay [10] was inactive.
For the molecule `CN1C(=O)N(C)C(O)C1O` (stereo not given), the result in assay [1], in assay [2], in assay [3], in assay [5], in [6] and in assay [7] was inactive. Besides, the result in assay [8], in [9] and in assay [10] was inactive.
For the molecule `CC(C)C(=O)C(C)C`, the result in [1], in [2], in assay [3], in assay [4], in [5] and in [6] was inactive. Also, the result in assay [7], in assay [8], in assay [9] and in [10] was inactive.
Consider `C=CC=CC=CCCCCC`, for which the outcome in assay [1], in assay [3], in assay [4], in [5], in assay [6] and in [7] was inactive. Besides, the outcome in assay [8], in assay [9] and in [10] was inactive. For the same molecule, in [2], the half-maximal activity concentration (AC50) is 5 µM (active).

The values above are taken from PubChem BioAssay (EPA / NIEHS).
